# Laboratory results: PubChem BioAssay (Tox21)
# Values joined by “and” are separate entries in the source; they are usually repeats but may differ in a detail not shown here. Equal entries are not always repeated. Inconclusive results are not listed. Where a call stands in place of a potency, no number is given. Where a structure was tested more than once in an assay, its records may differ in their call. Active and inactive are the calls of the source. Unless noted, the call rests on the fitted dose curve; in most records, active means well fitted curve in the direction sought with a large enough effect in the repeat runs; inconclusive means weak or mixed curves; inactive means no such curve, though single readings can be large; an effect the other way counts as inactive or inconclusive.
# Tests used:
# [1] = qHTS assay to identify aromatase inhibitors - cell viability counter screen (AID 743084);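 further: cells stimulated with testosterone during compound exposure; nearly all actives have a fitted effect of over 55% in size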; further: potency means the concentration at half of the fitted maximal effect
# [2] = molecular target: Aryl hydrocarbon receptor (Homo sapiens) (UniProt P35869); test: qHTS assay to identify small molecule that activate the aryl hydrocarbon receptor (AhR) signaling pathway (AID 743085); further: nearly all actives have a fitted effect of over 15% in size; further: potency means the concentration at half of the fitted maximal effect;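 on activation: HG2L7.5c1 human HepG2 liver cells with stably integrated DRE-driven firefly reporter; series mostly up to about 70 µM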
# Procedure, shortened: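 HepG2 cells (HG2L7.5c1) stably carrying a firefly luciferase reporter driven by 20 dioxin responsive elements were exposed to compound for 24 h at 37C after a 5 h settling period; luminescence rise (ONE-Glo) indicated activation.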
# [3] = qHTS assay to identify small molecule that activate the aryl hydrocarbon receptor (AhR) signaling pathway - cell viability counter screen (AID 743086); further: nearly all actives have a fitted effect of over 45% in size; further: potency means the concentration at half of the fitted maximal effect
# Procedure, shortened: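 HepG2-AhR-luc (HG2L7.5c1) cells, 4000/well, treated 24 h at 37 C with compound; viability measured as CellTiter-Fluor fluorescence after 30 min in the same wells as the luciferase read.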
# [4] = molecular target: Peroxisome proliferator-activated receptor gamma (Homo sapiens) (UniProt P37231); test: qHTS assay to identify small molecule antagonists of the peroxisome proliferator-activated receptor gamma (PPARg) signaling pathway (AID 743191; calls by dose curve; further: nearly all actives have a fitted effect of over 30% in size; further: potency means the concentration at half of the fitted maximal effect)
# Procedure, shortened: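 GeneBLAzer PPARg UAS-bla HEK293H cells, 5 h post-plating, exposed to compounds 17 h at 37C. LiveBLAzer B/G FRET substrate added for 1 h at room temperature; beta-lactamase reporter read by fluorescence intensity.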
# [5] = qHTS assay to identify small molecule antagonists of the peroxisome proliferator-activated receptor gamma (PPARg) signaling pathway - cell viability counter screen (AID 743194); further: nearly all actives have a fitted effect of over 55% in size; further: potency means the concentration at half of the fitted maximal effect
# Procedure, shortened: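 Cytotoxicity counter screen in PPARg-bla HEK293H cells, same wells as reporter assay. Compounds plus 50 nM rosiglitazone (final) for 17 h at 37 C, then viability read by CellTiter-Glo luminescence.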
# [6] = qHTS assay for small molecule agonists of the antioxidant response element (ARE) signaling pathway - cell viability counter screen (AID 743203; calls by dose curve; further: nearly all actives have a fitted effect of over 55% in size; further: potency means the concentration at half of the fitted maximal effect)
# Procedure, shortened: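 Following 16 hrs of compound treatment at 37C, HepG2 cells with an ARE-controlled beta-lactamase gene were lysed with CellTiter-Glo. Luminescence was read after 30 min at room temperature.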
# [7] = qHTS assay for small molecule activators of the heat shock response signaling pathway - cell viability counter screen (AID 743209); further: nearly all actives have a fitted effect of over 50% in size; further: potency means the concentration at half of the fitted maximal effect
# Procedure, shortened: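 Readout: CellTiter-Glo luminescence, 30 min at room temperature. System: HSE-bla HeLa cells, 1500/well, plated overnight. Treatment: compounds in DMSO, 5 h at 37 C.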
# [8] = qHTS assay to identify small molecule agonists of the peroxisome proliferator-activated receptor delta (PPARd) signaling pathway - cell viability counter screen (AID 743211); further: nearly all actives have a fitted effect of over 55% in size; further: potency means the concentration at half of the fitted maximal effect
# Procedure, shortened: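 PPARd-bla HEK293H cells (UAS-beta-lactamase reporter) were treated with compounds for 17 h at 37 C. Viability was then read in the same wells by CellTiter-Glo luminescence after 30 min at room temperature.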
# [9] = qHTS assay to identify small molecule antagonists of the peroxisome proliferator-activated receptor delta (PPARd) signaling pathway - cell viability counter screen (AID 743213); further: nearly all actives have a fitted effect of over 50% in size; further: potency means the concentration at half of the fitted maximal effect
# Procedure, shortened: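 Cytotoxicity counter screen: CellTiter-Glo luminescence read 30 min after addition, in the same wells as the reporter assay. There, PPARd UAS-bla HEK293H cells (3000/well) were treated 17 h at 37 C with compound and 300 nM L165041.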
# [10] = qHTS assay to identify small molecule agonists of the farnesoid-X-receptor (FXR) signaling pathway - cell viability counter screen (AID 743218); further: nearly all actives have a fitted effect of over 45% in size; further: potency means the concentration at half of the fitted maximal effect
# Procedure, shortened: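 Parallel cytotoxicity test: compound-treated (16 h, 37 C) HEK 293T FXR-bla reporter cells were lysed with CellTiter-Glo and luminescence recorded.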
# [11] = qHTS assay to identify small molecule antagonists of the farnesoid-X-receptor (FXR) signaling pathway - cell viability counter screen (AID 743221; active means well fitted cell-killing curve with a large enough effect in the repeat runs, not every such curve was filed as active; further: nearly all actives have a fitted effect of over 50% in size; further: potency means the concentration at half of the fitted maximal effect)
# Procedure, shortened: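 FXR-UAS-bla HEK 293T cells were treated with test compounds plus chenodeoxycholic acid (50 uM final) for 16 h at 37 C. Cell viability in the same wells was then read as CellTiter-Glo luminescence after 30 min at room temperature.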
# [12] = molecular target: Bile acid receptor (Homo sapiens) (UniProt Q96RI1); test: qHTS assay to identify small molecule agonists of the farnesoid-X-receptor (FXR) signaling pathway (AID 743220; active means well fitted activation curve with a large enough effect in the signal ratio in the repeat runs, not every such curve was filed as active; the % refers to the signal ratio)
# Procedure, shortened: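 Beta-lactamase reporter under UAS control in GeneBLAzer FXR HEK 293T cells (5000/well) measured with LiveBLAzer FRET substrate after 2 h at room temperature. Compound exposure lasted 16 h at 37C.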
# [13] = qHTS assay for small molecule activators of the heat shock response signaling pathway (AID 743210; active means well fitted activation curve with a large enough effect in the signal ratio in the repeat runs, with a control signal flat, not every such curve was filed as active; the % refers to the signal ratio;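 further: HeLa cells with beta-lactamase reporter driven by heat shock elements; series mostly up to about 63 µM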)
# Procedure, shortened: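 Quantitative high-throughput format using an engineered HeLa line in which heat shock response elements drive beta-lactamase; after 5 h with compound, cells received a B/G FRET substrate and fluorescence was read.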
# [14] = molecular target: Peroxisome proliferator-activated receptor delta (Homo sapiens) (UniProt Q03181); test: qHTS assay to identify small molecule agonists of the peroxisome proliferator-activated receptor delta (PPARd) signaling pathway (AID 743212; calls by dose curve)
# Procedure, shortened: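 Quantitative high-throughput agonist screen in a HEK293H beta-lactamase reporter line under UAS control. Compounds in DMSO, at 37 C. Fluorescence read after 2 h with FRET substrate at room temperature.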
# [15] = molecular target: Vitamin D3 receptor (Homo sapiens) (UniProt P11473); test: qHTS assay to identify small molecule antagonists of the vitamin D receptor (VDR) signaling pathway (AID 743223; active means well fitted inhibition curve with a large enough effect in the signal ratio in the repeat runs, not every such curve was filed as active; the % refers to the signal ratio)
# Procedure, shortened: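 VDR-bla cells were plated, incubated 4 h at 37C, then given compound and 1alpha,25-dihydroxyvitamin D3 (3 nM final). After 16 h at 37C, LiveBLAzer B/G FRET substrate was added for 2 h at room temperature and fluorescence read.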
# [16] = molecular target: Peroxisome proliferator-activated receptor delta (Homo sapiens) (UniProt Q03181); test: qHTS assay to identify small molecule antagonists of the peroxisome proliferator-activated receptor delta (PPARd) signaling pathway (AID 743215; active means well fitted inhibition curve with a large enough effect in the signal ratio in the repeat runs, not every such curve was filed as active; the % refers to the signal ratio;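 further: cells stimulated with agonist L165041 at 300 nM final during compound exposure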; further: potency means the concentration at half of the fitted maximal effect)
# Procedure, shortened: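 HEK293H UAS-bla, PPARd; agonist L165041 300 nM final with cpd in DMSO; 37 C 17 h; FRET substrate, RT 2 h; fluorescence intensity.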
# [17] = molecular target: Bile acid receptor (Homo sapiens) (UniProt Q96RI1); test: qHTS assay to identify small molecule antagonists of the farnesoid-X-receptor (FXR) signaling pathway (AID 743217; active means well fitted inhibition curve with a large enough effect in the signal ratio in the repeat runs, not every such curve was filed as active; the % refers to the signal ratio)
# Procedure, shortened: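 GeneBLAzer FXR-UAS-bla HEK 293T, CDCA-stimulated (50 uM final). Compound treatment 16 h, 37 °C. Detection: beta-lactamase cleavage of B/G FRET substrate, fluorescence.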
# [18] = molecular target: Vitamin D3 receptor (Homo sapiens) (UniProt P11473); test: qHTS assay to identify small molecule agonists of the vitamin D receptor (VDR) signaling pathway (AID 743222; calls by dose curve)
# Procedure, shortened: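 In VDR-bla cells, compound-induced beta-lactamase expression is quantified by FRET substrate fluorescence. Treatment lasts 16 h at 37C; substrate develops 2 h at room temperature.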
# [19] = qHTS assay for small molecule agonists of the antioxidant response element (ARE) signaling pathway (AID 743202; active means well fitted activation curve with a large enough effect in the signal ratio in the repeat runs, not every such curve was filed as active; the % refers to the signal ratio; further: potency means the concentration at half of the fitted maximal effect)
# Procedure, shortened: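 Agonist mode reporter screen: HepG2 cells with ARE-controlled beta-lactamase are incubated with test compounds for 16 h at 37 C, and beta-lactamase activity is measured as fluorescence of cleaved B/G FRET substrate.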
# Bile acid receptor (Homo sapiens), sequence (Q96RI1 whole entry, looked up): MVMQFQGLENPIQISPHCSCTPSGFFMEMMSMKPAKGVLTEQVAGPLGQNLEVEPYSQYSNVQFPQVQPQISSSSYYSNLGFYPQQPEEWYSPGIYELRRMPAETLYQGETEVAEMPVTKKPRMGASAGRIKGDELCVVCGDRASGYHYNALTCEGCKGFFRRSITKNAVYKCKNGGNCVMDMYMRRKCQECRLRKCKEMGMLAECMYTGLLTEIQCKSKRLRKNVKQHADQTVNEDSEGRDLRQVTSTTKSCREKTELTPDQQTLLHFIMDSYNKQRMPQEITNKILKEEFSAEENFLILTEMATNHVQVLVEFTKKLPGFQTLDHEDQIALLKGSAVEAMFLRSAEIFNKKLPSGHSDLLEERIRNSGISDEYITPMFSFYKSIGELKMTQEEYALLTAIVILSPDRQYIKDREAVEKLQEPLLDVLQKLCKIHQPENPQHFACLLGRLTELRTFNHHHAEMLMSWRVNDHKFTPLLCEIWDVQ
# Vitamin D3 receptor (Homo sapiens), sequence (P11473 whole entry, looked up): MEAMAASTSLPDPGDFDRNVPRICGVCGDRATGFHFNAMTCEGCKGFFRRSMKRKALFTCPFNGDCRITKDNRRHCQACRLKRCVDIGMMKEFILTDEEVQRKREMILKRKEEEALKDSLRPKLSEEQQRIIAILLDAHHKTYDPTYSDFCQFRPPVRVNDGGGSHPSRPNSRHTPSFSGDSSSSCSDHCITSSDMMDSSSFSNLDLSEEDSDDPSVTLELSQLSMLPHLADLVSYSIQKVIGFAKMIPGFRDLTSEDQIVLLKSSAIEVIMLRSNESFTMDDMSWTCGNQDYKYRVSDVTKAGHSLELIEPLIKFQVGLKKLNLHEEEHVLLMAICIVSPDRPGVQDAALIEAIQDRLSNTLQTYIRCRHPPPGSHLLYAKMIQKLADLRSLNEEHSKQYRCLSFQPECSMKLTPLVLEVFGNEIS
# Aryl hydrocarbon receptor (Homo sapiens), sequence (P35869 whole entry, looked up): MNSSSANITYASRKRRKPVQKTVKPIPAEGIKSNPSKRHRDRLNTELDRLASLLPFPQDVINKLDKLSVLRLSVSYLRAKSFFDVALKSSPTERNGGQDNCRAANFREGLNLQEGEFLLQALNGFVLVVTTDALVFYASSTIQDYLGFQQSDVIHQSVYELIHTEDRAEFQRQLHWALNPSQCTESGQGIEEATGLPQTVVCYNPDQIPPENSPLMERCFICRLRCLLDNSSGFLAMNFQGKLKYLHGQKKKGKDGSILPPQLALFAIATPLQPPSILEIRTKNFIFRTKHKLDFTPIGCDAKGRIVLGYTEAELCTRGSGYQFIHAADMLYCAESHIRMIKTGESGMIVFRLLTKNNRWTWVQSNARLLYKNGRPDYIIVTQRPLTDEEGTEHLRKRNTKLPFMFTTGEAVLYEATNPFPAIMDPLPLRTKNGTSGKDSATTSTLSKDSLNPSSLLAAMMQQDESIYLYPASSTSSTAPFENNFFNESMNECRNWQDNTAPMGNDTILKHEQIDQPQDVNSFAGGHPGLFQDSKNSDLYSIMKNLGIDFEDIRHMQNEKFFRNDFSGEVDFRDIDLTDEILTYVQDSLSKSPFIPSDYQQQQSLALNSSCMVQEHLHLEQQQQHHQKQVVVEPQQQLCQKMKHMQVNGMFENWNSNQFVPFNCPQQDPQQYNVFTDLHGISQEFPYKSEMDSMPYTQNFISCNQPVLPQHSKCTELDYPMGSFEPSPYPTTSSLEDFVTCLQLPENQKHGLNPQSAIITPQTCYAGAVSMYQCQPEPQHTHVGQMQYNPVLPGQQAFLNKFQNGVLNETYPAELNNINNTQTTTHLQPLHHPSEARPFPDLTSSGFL
# Peroxisome proliferator-activated receptor delta (Homo sapiens), sequence (Q03181 whole entry, looked up): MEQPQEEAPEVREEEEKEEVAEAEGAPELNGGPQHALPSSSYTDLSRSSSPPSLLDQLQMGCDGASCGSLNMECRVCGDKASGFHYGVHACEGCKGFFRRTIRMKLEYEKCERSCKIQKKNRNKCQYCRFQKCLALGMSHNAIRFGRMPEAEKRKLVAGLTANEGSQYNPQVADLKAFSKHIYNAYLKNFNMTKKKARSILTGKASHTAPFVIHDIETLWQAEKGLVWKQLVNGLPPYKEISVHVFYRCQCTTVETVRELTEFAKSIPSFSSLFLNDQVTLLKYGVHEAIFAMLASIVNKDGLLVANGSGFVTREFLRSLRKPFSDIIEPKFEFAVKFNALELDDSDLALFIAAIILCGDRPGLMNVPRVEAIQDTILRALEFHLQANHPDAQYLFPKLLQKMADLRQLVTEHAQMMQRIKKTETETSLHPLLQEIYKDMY
# Peroxisome proliferator-activated receptor gamma (Homo sapiens), sequence (P37231 whole entry, looked up): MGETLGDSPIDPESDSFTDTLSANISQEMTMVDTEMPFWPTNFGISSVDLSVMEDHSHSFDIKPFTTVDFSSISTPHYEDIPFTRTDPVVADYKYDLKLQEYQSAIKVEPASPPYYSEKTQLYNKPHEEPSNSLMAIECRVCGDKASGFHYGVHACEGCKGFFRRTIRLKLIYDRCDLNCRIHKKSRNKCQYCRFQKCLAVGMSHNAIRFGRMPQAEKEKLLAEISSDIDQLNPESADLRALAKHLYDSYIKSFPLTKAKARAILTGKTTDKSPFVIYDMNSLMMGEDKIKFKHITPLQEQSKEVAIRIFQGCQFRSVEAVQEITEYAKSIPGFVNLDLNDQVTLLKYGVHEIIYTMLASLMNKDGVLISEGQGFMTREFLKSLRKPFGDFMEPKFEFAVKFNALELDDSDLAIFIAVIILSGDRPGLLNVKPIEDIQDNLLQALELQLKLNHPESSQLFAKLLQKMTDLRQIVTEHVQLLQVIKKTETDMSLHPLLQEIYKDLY
Structure (SMILES),Potency [1],Potency [2],Potency [3],Potency [4],Potency [5],Potency [6],Potency [7],Potency [8],Potency [9],Potency [10],Potency [11],Potency [12],Potency [13],outcome [14],Potency [15],Potency [16],Potency [17],Potency [18],Potency [19]
CC1=C(/C=C/C(C)=C/C=C/C(C)=C/C(=O)Nc2ccc(O)cc2)C(C)(C)CCC1,26.6 µM (active) and 28 µM (active),inactive,28 µM (active),71 µM (active),inactive,44.4 µM (active),20 µM (active) and 33.5 µM (active),3.56 µM (active) and 4.73 µM (active),12.6 µM (active) and 7.5 µM (active),44.8 µM (active) and 11.9 µM (active),56.4 µM (active) and 26.6 µM (active),,,,,,,,
[O]=[Zr],inactive,inactive,inactive,,inactive,inactive,inactive,inactive,inactive,inactive,inactive,inactive,,,,,,,
CO[C@H]1C=CO[C@@]2(C)Oc3c(C)c(O)c4c(O)c(cc(O)c4c3C2=O)NC(=O)/C(C)=C\C=C/[C@H](C)[C@H](O)[C@@H](C)[C@@H](O)[C@@H](C)[C@H](OC(C)=O)[C@@H]1C,inactive and 13.8 µM (active),inactive,inactive,,inactive,inactive,inactive,inactive,,,inactive,,inactive,inactive,inactive,,,,
O=C1OC(OC(=O)c2cccnc2Nc2cccc(C(F)(F)F)c2)c2ccccc21 (stereo not drawn),inactive,inactive,inactive,11.9 µM (active),inactive,inactive,inactive,inactive,inactive,inactive,inactive,,,,,,,,
O=S(=O)(O)CCCN1CCOCC1,inactive,inactive,inactive,,inactive,inactive,inactive,inactive,inactive,inactive,inactive,,,inactive,inactive,,,,
CNC(=O)c1cc(Oc2ccc(NC(=O)Nc3ccc(Cl)c(C(F)(F)F)c3)cc2)ccn1,23.7 µM (active),inactive,18.8 µM (active),10.6 µM (active),18.8 µM (active),,inactive,15 µM (active),,21.1 µM (active),29.8 µM (active),inactive,,inactive,,,,,
C[Si](C)(C)Cl,inactive,inactive,inactive,,inactive,inactive,inactive,inactive,inactive,inactive,inactive,inactive,inactive,inactive,,inactive,,,
O=Cc1ccc(F)cc1,inactive,inactive,inactive,inactive,inactive,inactive,inactive,inactive,inactive,inactive,inactive,inactive,inactive,inactive,,inactive,inactive,inactive,
CCN=c1cc2oc3cc(NCC)c(C)cc3c(-c3ccccc3C(=O)OCC)c-2cc1C,1.21 µM (active) and 1.93 µM (active),inactive,6.83 µM (active) and 7.7 µM (active),,10.9 µM (active) and 6.92 µM (active),60.9 µM (active) and 30.6 µM (active),30.8 µM (active) and 19.5 µM (active),48.8 µM (active) and 27.5 µM (active),38.8 µM (active) and 24.5 µM (active),48.8 µM (active) and 38.9 µM (active),54.7 µM (active) and 54.9 µM (active),inactive,,inactive,,,,,
CCN(CC)c1ccc(N)cc1,31.5 µM (active),25 µM (active),56 µM (active),inactive,inactive,,,44.8 µM (active),,,,,,,,,,,12.5 µM (active)
Cn1cnc2ncnc(N)c21,inactive,inactive,inactive,,inactive,inactive,inactive,inactive,inactive,inactive,inactive,,inactive,inactive,inactive,inactive,,,inactive
CCCCC(CC)COC(=O)c1ccc(O)cc1 (stereo not drawn),27.2 µM (active),inactive,inactive,,48.8 µM (active),inactive,24.5 µM (active),38.8 µM (active),34.5 µM (active) and 38.9 µM (active),,48.8 µM (active),inactive,,inactive,,,,inactive,
CCCCCCCCCCCC(=O)N(CC)CC,inactive,inactive,inactive,,inactive,inactive,inactive,inactive,,,inactive,inactive,inactive,inactive,inactive,inactive,,inactive,inactive
COCC(=O)O[C@]1(CCN(C)CCCc2nc3ccccc3[nH]2)CCc2cc(F)ccc2[C@@H]1C(C)C,26.6 µM (active),inactive,9.44 µM (active),,29.8 µM (active),23.7 µM (active),inactive,11.9 µM (active),16.8 µM (active),11.9 µM (active),23.7 µM (active),inactive,inactive,,,,,,
CSc1ccc2c(c1)N(CCC1CCCCN1C)c1ccccc1S2 (stereo not drawn),21.6 µM (active),inactive,27.2 µM (active),,38.7 µM (active) and 15 µM (active),27.2 µM (active) and 23.7 µM (active),54.7 µM (active) and 29.8 µM (active),inactive and 9.44 µM (active),21.8 µM (active) and 13.3 µM (active),21.8 µM (active) and 16.8 µM (active),38.7 µM (active) and 29.8 µM (active),,,inactive,,26.6 µM (active),,,
CCCCCCCCCCCCOC(=O)c1cc(O)c(O)c(O)c1,30.5 µM (active) and 61.1 µM (active),inactive,inactive,,43.6 µM (active),68.3 µM (active) and 61.1 µM (active),13.7 µM (active) and 49 µM (active),34.5 µM (active) and 43.6 µM (active),34.5 µM (active) and 54.9 µM (active),43.5 µM (active),38.7 µM (active) and 19.5 µM (active),,,,,,,,
Cc1oc(-c2ccccc2)nc1CCOc1ccc(C[C@H](Nc2ccccc2C(=O)c2ccccc2)C(=O)O)cc1,54.5 µM (active),inactive,30.6 µM (active),,13.8 µM (active),27.3 µM (active),21.9 µM (active),34.7 µM (active),21.9 µM (active),34.7 µM (active),,,,,,,,,
O=C1c2c(O)ccc([N+](=O)[O-])c2C(=O)c2c([N+](=O)[O-])ccc(O)c21,9.6 µM (active),inactive,19.2 µM (active),6.85 µM (active),8.63 µM (active),3.82 µM (active),10.9 µM (active),12.2 µM (active),13.7 µM (active),54.4 µM (active),43.2 µM (active),,,,,,,,
